The whole screen tested about 5,500 compounds, of which about 2,000 (36%) were called active. Another 18% or so got no clear call; they are omitted. Rule as the data show it: active = normalized growth mostly below about 0.91 (no sharp cut-off); inconclusive = no clear call, values can overlap the other calls; inactive = mostly above about 0.92. Some of the results follow.
Test: chemical genetic growth profiling, strain panel (AID 1159580);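 also: tested at 20 µM; growth read once vehicle control cultures reached saturation at 30 °C; 1 = growth at the plate median or of vehicle wells; lower values mean less growth of the strain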
Conditions: growth OD

Measured: normalized growth

COc1ccc(C(c2ccc(OC)cc2)C(Cl)(Cl)Cl)cc1
inactive: S. cerevisiae deletion strains, locus YJR043C, strain POL32, hits give low values 0.987 | S. cerevisiae deletion strains, locus YJR075W, strain HOC1, hits give low values 1.01 | S. cerevisiae deletion strains, locus YKL009W, strain mrt4, hits give low values 0.949 | S. cerevisiae deletion strains, locus YKL068W, hits give low values 0.995 | S. cerevisiae deletion strains, locus YKL085W, strain MDH1 (second series), hits give low values 0.999 | S. cerevisiae deletion strains, locus YKL085W, strain MDH1, hits give low values 0.999 | S. cerevisiae deletion strains, locus YKL160W, strain elf1, hits give low values 1 | S. cerevisiae deletion strains, locus YKL190W, strain CNB1, hits give low values 1.01 | S. cerevisiae deletion strains, locus YKR001C, strain vps1, hits give low values 0.966 | S. cerevisiae deletion strains, locus YKR026C, strain gcn3, hits give low values 1.01 | S. cerevisiae deletion strains, locus YKR091W, strain srl3, hits give low values 1.02 | S. cerevisiae deletion strains, locus YLL001W, strain dnm1, hits give low values 1.01 | S. cerevisiae deletion strains, locus YLL026W, hits give low values 1.02 | S. cerevisiae deletion strains, locus YLL041C, strain sdh2, hits give low values 1.02 | S. cerevisiae deletion strains, locus YLR027C, strain aat2, hits give low values 1.02 | S. cerevisiae deletion strains, locus YLR039C, strain RIC1, hits give low values 1.01 | S. cerevisiae deletion strains, locus YLR058C, strain SHM2, hits give low values 0.994 | S. cerevisiae deletion strains, locus YLR102C, strain apc9, hits give low values 0.99 | S. cerevisiae deletion strains, locus YLR221C, strain rsa3, hits give low values 0.981 | S. cerevisiae deletion strains, locus YLR258W, strain gsy2, hits give low values 1.01 | S. cerevisiae deletion strains, locus YLR262C, strain YPT6, hits give low values 1.03 | S. cerevisiae deletion strains, locus YLR268W, strain sec22, hits give low values 0.997 | S. cerevisiae deletion strains, locus YLR320W, strain mms22, hits give low values 0.963 | S. cerevisiae deletion strains, locus YLR330W, strain CHS5, hits give low values 0.998 | S. cerevisiae deletion strains, locus YLR342W, strain FKS1 (second series), hits give low values 0.975 | S. cerevisiae deletion strains, locus YLR342W, strain FKS1, hits give low values 1.01 | S. cerevisiae deletion strains, locus YLR357W, strain rsc2, hits give low values 1.03 | S. cerevisiae deletion strains, locus YLR370C, strain arc18, hits give low values 1.01 | S. cerevisiae deletion strains, locus YLR371W, strain rom2, hits give low values 0.972 | S. cerevisiae deletion strains, locus YLR384C, strain iki3, hits give low values 0.996 | S. cerevisiae deletion strains, locus YLR418C, strain cdc73, hits give low values 0.993 | S. cerevisiae deletion strains, locus YML016C, strain PPZ1, hits give low values 0.993 | S. cerevisiae deletion strains, locus YML032C, strain rad52, hits give low values 0.975 | S. cerevisiae deletion strains, locus YML120C, strain ndi1, hits give low values 1.02 | S. cerevisiae deletion strains, locus YML124C, strain tub3, hits give low values 0.983 | S. cerevisiae deletion strains, locus YMR058W, strain fet3, hits give low values 1.01 | S. cerevisiae deletion strains, locus YMR078C, strain ctf18, hits give low values 0.988 | S. cerevisiae deletion strains, locus YMR125W, strain sto1, hits give low values 1 | S. cerevisiae deletion strains, locus YMR129W, hits give low values 1.01 | S. cerevisiae deletion strains, locus YMR205C, strain PFK2, hits give low values 0.985 | S. cerevisiae deletion strains, locus YMR223W, strain ubp8, hits give low values 0.966 | S. cerevisiae deletion strains, locus YMR231W, strain pep5, hits give low values 1 | S. cerevisiae deletion strains, locus YMR263W, strain SAP30, hits give low values 1.01 | S. cerevisiae deletion strains, locus YMR307W, strain GAS1, hits give low values 0.892 | S. cerevisiae deletion strains, locus YNL067W, strain RPL9B, hits give low values 0.999 | S. cerevisiae deletion strains, locus YNL071W, strain lat1, hits give low values 0.999 | S. cerevisiae deletion strains, locus YNL128W, strain TEP1, hits give low values 0.992 | S. cerevisiae deletion strains, locus YNL153C, strain GIM3, hits give low values 0.998 | S. cerevisiae deletion strains, locus YNL209W, strain ssb2, hits give low values 1 | S. cerevisiae deletion strains, locus YNL233W, strain BNI4, hits give low values 1 | S. cerevisiae deletion strains, locus YNL248C, strain rpa49, hits give low values 1.01 | S. cerevisiae deletion strains, locus YNL250W, strain rad50, hits give low values 0.992 | S. cerevisiae deletion strains, locus YNL271C, strain bni1, hits give low values 0.988 | S. cerevisiae deletion strains, locus YNL298W, strain CLA4, hits give low values 0.977 | S. cerevisiae deletion strains, locus YNL307C, strain MCK1, hits give low values 0.964 | S. cerevisiae deletion strains, locus YNL322C, strain KRE1 (second series), hits give low values 0.985 | S. cerevisiae deletion strains, locus YNL322C, strain KRE1, hits give low values 1.01 | S. cerevisiae deletion strains, locus YNR049C, strain mso1, hits give low values 1.01 | S. cerevisiae deletion strains, locus YNR052C, strain pop2, hits give low values 0.96 | S. cerevisiae deletion strains, locus YOL006C, strain TOP1, hits give low values 1.02 | S. cerevisiae deletion strains, locus YOL012C, strain htz1 0.957 | S. cerevisiae deletion strains, locus YOL147C, strain pex11, hits give low values 0.985 | S. cerevisiae deletion strains, locus YOR001W, strain rrp6, hits give low values 0.987 | S. cerevisiae deletion strains, locus YOR061W, strain CKA2, hits give low values 1.01 | S. cerevisiae deletion strains, locus YOR069W, strain VPS5, hits give low values 0.992 | S. cerevisiae deletion strains, locus YOR070C, strain gyp1, hits give low values 1.02 | S. cerevisiae deletion strains, locus YOR080W, strain dia2, hits give low values 1.01 | S. cerevisiae deletion strains, locus YOR083W, strain WHI5, hits give low values 1 | S. cerevisiae deletion strains, locus YOR106W, strain vam3, hits give low values 0.967 | S. cerevisiae deletion strains, locus YOR136W, strain idh2, hits give low values 0.972 | S. cerevisiae deletion strains, locus YOR144C, strain elg1, hits give low values 0.982 | S. cerevisiae deletion strains, locus YOR184W, strain ser1, hits give low values 0.962 | S. cerevisiae deletion strains, locus YOR265W, strain rbl2, hits give low values 1.01 | S. cerevisiae deletion strains, locus YOR270C, strain vph1, hits give low values 0.982 | S. cerevisiae deletion strains, locus YOR290C, strain snf2, hits give low values 0.984 | S. cerevisiae deletion strains, locus YOR316C, strain cot1, hits give low values 0.995 | S. cerevisiae deletion strains, locus YPL051W, strain arl3, hits give low values 0.978 | S. cerevisiae deletion strains, locus YPL055C, strain LGE1, hits give low values 0.996 | S. cerevisiae deletion strains, locus YPL078C, strain atp4, hits give low values 1.02 | S. cerevisiae deletion strains, locus YPL106C, strain sse1, hits give low values 1.06 | S. cerevisiae deletion strains, locus YPL240C, strain hsp82, hits give low values 1.01 | S. cerevisiae deletion strains, locus YPL241C, strain CIN2, hits give low values 1 | S. cerevisiae deletion strains, locus YPR119W, strain clb2, hits give low values 0.998 | S. cerevisiae deletion strains, locus YPR141C, strain kar3, hits give low values 0.994 | S. cerevisiae deletion strains, locus YPR163C, strain tif3, hits give low values 0.97 | S. cerevisiae deletion strains, locus YPR167C, strain met16, hits give low values 0.991 | S. cerevisiae deletion strains, strain wtn01, hits give low values 1 | S. cerevisiae strains, strain wild type, hits give low values 1
active: S. cerevisiae deletion strains, locus YLR262C, strain YPT6 (second series), hits give low values 0.856

— PubChem BioAssay AID1159580 (chemical genetic matrix, 2015)
